These results are taken from PubChem BioAssay (NCI).

Structures are written as SMILES. The panel holds about 83,000 compounds, 20% with a hit somewhere; the sample as a whole holds those more often.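 Plates (96-well) were seeded with cells, treated with compound at one concentration, and incubated for 48 hours before percent growth was determined.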 Unmarked numbers belong to inactive results. Activity calls are given as the source filed them. How the source made its calls: active means growth percent below 10; inactive means the rest.

Some test systems named below: SR leukemia; RPMI-8226 leukemia; OVCAR-8 ovarian; OVCAR-5 ovarian; OVCAR-4 ovarian; SK-OV-3 ovarian; IGROV1 ovarian; OVCAR-3 ovarian; HS 578T breast; NCI/ADR-RES ovarian; T-47D breast; BT-549 breast; MDA-MB-435 melanoma; SW-620 colon; MCF7 breast; HCT-116 colon; HCC-2998 colon; KM12 colon.
Common to all, as to test: NCI-60 one-dose screen, 48 h (100 = growth as untreated, 0 = no growth, -100 = all killed)
Holding throughout (settings): 10 µM unless noted

On to `CCOC(=O)C(=O)/C(=C\c1ccc(Cl)cc1)C(=O)N1C(=S)NC(=O)C1CC(C)C` (configuration not stated), for which the growth with SR leukemia was 105%; in the experiment on RPMI-8226 leukemia, 93.2%; with OVCAR-8 ovarian, 103%; in the experiment with OVCAR-5 ovarian it was 98.6%; in the experiment with OVCAR-4 ovarian, 98.2%; in the experiment on SK-OV-3 ovarian, 108%. Further, the growth was 95.2% in the experiment on IGROV1 ovarian; 111% in the experiment with OVCAR-3 ovarian; 106% in the experiment on HS 578T breast; 101% in the experiment on NCI/ADR-RES ovarian; 98.2% in the experiment on T-47D breast; 108% with BT-549 breast. In addition, the growth with MDA-MB-435 melanoma is 98.6%; with SW-620 colon, 104%; with MCF7 breast, 92%; in the experiment on HCT-116 colon it was 99.3%; with HCC-2998 colon, 101%; in the experiment with KM12 colon it was 98.8%.

For `O=C(CCn1c[n+](CC(=O)c2ccc(F)cc2)c2ccccc21)Nc1cccc2cccnc12`, the growth in the experiment with SR leukemia is 79.5%; with RPMI-8226 leukemia, 35.1%; in the experiment on OVCAR-8 ovarian, 86.9%; in the experiment on OVCAR-5 ovarian it was 79.6%; in the experiment on OVCAR-4 ovarian it was 52.3%; in the experiment with SK-OV-3 ovarian, 88.2%. Also, the growth is 39.4% with IGROV1 ovarian; 55.4% with OVCAR-3 ovarian; 84.5% in the experiment on HS 578T breast; 96.5% with NCI/ADR-RES ovarian; 53.9% with T-47D breast; 69.9% with BT-549 breast. Also, the growth in the experiment on MDA-MB-435 melanoma is 79%; with SW-620 colon it was 92.3%; in the experiment on MCF7 breast, 68%; in the experiment on HCT-116 colon, 53.1%; in the experiment with HCC-2998 colon, 87%; in the experiment with KM12 colon, 76%.

In the case of `C=C(C)[C@@H]1CC[C@]2(C(=O)NCCCCCN(CCC#N)CCC#N)CC[C@]3(C)[C@H](CC[C@@H]4[C@@]5(C)CCC(=O)C(C)(C)[C@@H]5CC[C@]43C)[C@@H]12`, the growth is 80.4% with SR leukemia; 79.7% in the experiment on RPMI-8226 leukemia; 106% in the experiment with OVCAR-8 ovarian; 96.2% with OVCAR-5 ovarian; 86% with OVCAR-4 ovarian; 118% in the experiment on SK-OV-3 ovarian. The growth with IGROV1 ovarian was 97.6%; with OVCAR-3 ovarian, 111%; in the experiment on HS 578T breast, 103%; in the experiment on NCI/ADR-RES ovarian, 108%; in the experiment on T-47D breast, 106%; in the experiment on BT-549 breast it was 92.9%. Also, the growth with MDA-MB-435 melanoma is 99.7%; in the experiment with SW-620 colon, 97.4%; in the experiment with MCF7 breast, 86.2%; with HCT-116 colon, 95.5%; with HCC-2998 colon it was 110%; in the experiment on KM12 colon, 101%.

As for `CC1(C)NCCC[C@]2(C)[C@H]3C/C(=N\O)C4[C@@H]5C[C@@](C)(CO)CC[C@]5(C)CC[C@@]4(C)[C@]3(C)CC[C@@H]12` (some centres not stated), the growth with SR leukemia is 81.2%; in the experiment on RPMI-8226 leukemia, 111%; in the experiment with OVCAR-8 ovarian, 98.4%; in the experiment on OVCAR-5 ovarian it was 104%; in the experiment on OVCAR-4 ovarian it was 99.4%; with SK-OV-3 ovarian it was 107%. Further, the growth is 96.5% in the experiment with IGROV1 ovarian; 109% with OVCAR-3 ovarian; 98.6% in the experiment on HS 578T breast; 98.1% in the experiment on NCI/ADR-RES ovarian; 85.3% in the experiment on T-47D breast; 97.6% in the experiment on BT-549 breast. Besides, the growth is 111% in the experiment with MDA-MB-435 melanoma; 103% in the experiment on SW-620 colon; 86.9% in the experiment with MCF7 breast; 86.3% in the experiment on HCT-116 colon; 105% with HCC-2998 colon; 104% in the experiment on KM12 colon.

In the case of `COc1ccc(COc2ccc(/C=C3\C(=O)Nc4ccccc43)cc2OC)cc1`, the growth in the experiment on SR leukemia was 102%; with RPMI-8226 leukemia, 104%; with OVCAR-8 ovarian, 101%; with OVCAR-5 ovarian it was 99.9%; with OVCAR-4 ovarian it was 99.8%; with SK-OV-3 ovarian, 119%. For the same compound, the growth was 107% in the experiment on IGROV1 ovarian; 115% in the experiment on OVCAR-3 ovarian; 105% in the experiment with HS 578T breast; 106% with NCI/ADR-RES ovarian; 113% in the experiment with T-47D breast; 92.1% with BT-549 breast. For the same compound, the growth with MDA-MB-435 melanoma was 106%; in the experiment with SW-620 colon it was 99.1%; in the experiment with MCF7 breast, 94%; in the experiment with HCT-116 colon, 108%; in the experiment on HCC-2998 colon it was 102%; with KM12 colon, 104%.

As for `COc1ccc(-c2cc(-c3ccc(Cl)cc3)c(C#N)c(=O)n2Cc2ccc(C(=O)O)cc2)cc1`, the growth is 28.9% in the experiment on SR leukemia; 79.9% in the experiment on RPMI-8226 leukemia; 99% in the experiment on OVCAR-8 ovarian; 105% in the experiment on OVCAR-5 ovarian; 88.6% in the experiment with OVCAR-4 ovarian; 114% in the experiment with SK-OV-3 ovarian. Besides, the growth in the experiment on IGROV1 ovarian was 96.9%; in the experiment with OVCAR-3 ovarian it was 6.02% (active); in the experiment on HS 578T breast, 31.9%; in the experiment on NCI/ADR-RES ovarian, 83.6%; with T-47D breast, 48.7%; in the experiment on BT-549 breast, 62.8%. For the same compound, the growth is 21.1% in the experiment on MDA-MB-435 melanoma; 94.8% with SW-620 colon; 33.3% in the experiment on MCF7 breast; 77.7% in the experiment with HCT-116 colon; 95.6% with HCC-2998 colon; 43.2% in the experiment with KM12 colon.

`COc1ccc2c(c1)c(CC(=O)[Se]CC(=O)O)c(C)n2C(=O)c1ccc(Cl)cc1`: the growth was 101% in the experiment on SR leukemia; 98.4% with RPMI-8226 leukemia; 101% in the experiment with OVCAR-8 ovarian; 104% in the experiment with OVCAR-5 ovarian; 103% in the experiment with OVCAR-4 ovarian; 116% in the experiment with SK-OV-3 ovarian. Besides, the growth with IGROV1 ovarian is 74.5%; with OVCAR-3 ovarian, 113%; in the experiment with HS 578T breast it was 85.8%; with NCI/ADR-RES ovarian, 103%; with T-47D breast, 103%; in the experiment on BT-549 breast, 122%. In addition, the growth in the experiment on MDA-MB-435 melanoma was 51.2%; with SW-620 colon, 113%; with MCF7 breast, 37.4%; in the experiment on HCT-116 colon, 98.1%; in the experiment with HCC-2998 colon, 119%; with KM12 colon it was 101%.

As to `O=C1[C@@H]2Cc3c([nH]c4ccccc34)[C@H](c3c(Cl)cccc3Cl)N2C(=O)CN1C1CCN(CC2CCCCC2)CC1`, the growth in the experiment with SR leukemia is -0.527% (active); in the experiment with RPMI-8226 leukemia, 38.4%; with OVCAR-8 ovarian it was 88.1%; with OVCAR-5 ovarian, 93.4%; in the experiment on OVCAR-4 ovarian, 90.2%; in the experiment on SK-OV-3 ovarian it was 123%. Moreover, the growth is 58.4% in the experiment on IGROV1 ovarian; 20.3% in the experiment on OVCAR-3 ovarian; 18.7% in the experiment on HS 578T breast; 74.9% in the experiment with NCI/ADR-RES ovarian; 61% with T-47D breast; 63.2% in the experiment on BT-549 breast. Also, the growth is 73.6% in the experiment with MDA-MB-435 melanoma; 10.2% in the experiment on SW-620 colon; 18.4% in the experiment on MCF7 breast; 4.3% (active) with HCT-116 colon; 73.4% with HCC-2998 colon; 68.7% in the experiment on KM12 colon.

Turning to `O=c1[nH]c(Sc2sc3ccc(Cl)cc3c2CBr)nc(=S)[nH]1`, the growth with SR leukemia is 7.03% (active); with RPMI-8226 leukemia, 24.2%; with OVCAR-8 ovarian, 41.2%; with OVCAR-5 ovarian, 49.3%; with OVCAR-4 ovarian, 40.7%; with SK-OV-3 ovarian it was 18.4%. The growth was 4.63% (active) with IGROV1 ovarian; 56% in the experiment on OVCAR-3 ovarian; 19.3% with HS 578T breast; 65.3% in the experiment with NCI/ADR-RES ovarian; -0.0992% (active) in the experiment on T-47D breast; 48.5% in the experiment with BT-549 breast. Further, the growth with MDA-MB-435 melanoma is 15.1%; with SW-620 colon, 40.4%; in the experiment with MCF7 breast, 15.2%; in the experiment with HCT-116 colon, 38.6%; with HCC-2998 colon, 48.5%; in the experiment on KM12 colon, 12.8%.
